In the library only some 0.81% were active in any assay of this set; here they are far more common.
TRHR enhancer: allosteric enhancers of human TRH receptor. P34981. TRHR cells, fluo-8 calcium fluorescence, EC20 TRH enhancement. 0.66% of 360,000 active. enhancement, % at 2 µM; in the data active = enhancement above about 30%; also: 0% is about no effect
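Enhancer read-out: after compound pinning and an initial kinetic agonist-mode read, an EC20 of TRH (10 nM final) was injected and fluo-8 calcium signal (Ex 480/Em 530) followed at 1 s/cycle for 100 cycles in TRHR-expressing cells.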
TRPML1 inh: blocks the human TRPML1 channel; Q9GZU1; TRPML1-inducible cells, Ca2+ dye fluorescence, FDSS; stronger effect = lower value; inhibition of EC80 agonist-evoked calcium signal; activity change, negative = inhibition, % (no concentration beside the values); 0.02% of 390,000 active; AID 624415; in the data active = activity change below about -50%; inconclusive = between about -30% and that limit;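 also: stimulus is agonist 54-4 at its EC80 concentration; % is scaled to controls: 0 for no effect and ±100 for the full control effect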
Target sequence (Q9GZU1 whole entry, looked up): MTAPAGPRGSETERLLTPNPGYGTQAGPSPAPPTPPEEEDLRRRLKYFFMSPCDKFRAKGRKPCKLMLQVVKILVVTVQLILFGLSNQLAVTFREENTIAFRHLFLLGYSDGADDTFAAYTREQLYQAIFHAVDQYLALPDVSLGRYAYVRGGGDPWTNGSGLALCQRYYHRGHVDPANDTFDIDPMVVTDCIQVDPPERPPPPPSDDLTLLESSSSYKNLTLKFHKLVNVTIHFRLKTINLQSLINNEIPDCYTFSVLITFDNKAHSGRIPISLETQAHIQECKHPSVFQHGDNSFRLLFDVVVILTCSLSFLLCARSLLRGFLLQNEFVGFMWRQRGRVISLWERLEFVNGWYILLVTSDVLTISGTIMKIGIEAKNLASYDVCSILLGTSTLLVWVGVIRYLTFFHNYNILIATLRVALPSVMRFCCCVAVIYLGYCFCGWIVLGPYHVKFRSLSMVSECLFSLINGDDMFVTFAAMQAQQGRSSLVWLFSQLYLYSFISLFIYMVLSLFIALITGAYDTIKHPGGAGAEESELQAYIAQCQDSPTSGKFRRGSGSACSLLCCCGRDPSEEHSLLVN
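TRPML1-DL cells, Tet-induced overnight (~16 h, 37 °C) at 1,500 cells/well, were loaded with Ca8 no-wash dye plus quencher for 45-90 min at room temperature. Compounds were pinned during FDSS kinetic reading; agonist 54-4 at EC80 (4 uM final) then added.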
PTAP TSG101 blk: blocks PTAP/TSG101 interaction to inhibit HIV-1 budding; Potency, µM (top dose mostly 115 µM), without a hit: at the top dose activity change, negative = inhibition, hits mostly inhibitors; AID 493005; 340,000 tested, under 10 active; Fluorescence polarization, FITC-PTAP peptide / Tsg101 binding; active = well fitted inhibition curve with a large enough effect in the main read-out, with a control signal flat, not every such curve was filed as active; inconclusive = small, poorly fitted or top-dose-only effect, or effect the other way, or a change in a side signal; inactive = no such curve, though single readings can be large or run the other way; also: potency is read from the fitted curve at half-maximal effect; % of control where 0% means no effect
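Tsg101 binding domain (10 uM final) was mixed with compound and a FITC-labeled PTAP peptide (50 nM final) in HEPES pH 7.5 buffer with NaCl, Tween 20, EDTA and TCEP; fluorescence polarization was read after 20 min at r.t.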
TRHR ag: agonists of human TRH receptor. P34981. TRHR cells, calcium flux fluo-8, FDSS agonist mode. activation, % at 2 µM. 0.18% of 360,000 active. AID 493084; in the data active = activation above about 30%; also: 0% is about no effect
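In this calcium-flux screen, cells bearing human TRHR are dye-loaded with fluo-8, baselined for 10 cycles, then exposed to library compounds; positive kinetic calcium responses during the agonist phase mark hits, with TRH as control.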
TRPML1 agonist: human mucolipin-1 channel agonism | activation, % (test concentration not listed) | TRPML1-expressing cells, Ca2+ dye fluorescence, FDSS | AID 624414 | Q9GZU1 | 0.12% of 410,000 active; in the data active = activation above about 50%; inconclusive = mostly about 30% to 49%; also: 0% is about no effect
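Tet-induced TRPML1-DL cells, 1,500 per well, cultured overnight, were loaded with a no-wash Ca2+ dye for 45–90 min. Calcium fluorescence was recorded on the FDSS for 110 s after compound addition, before the EC80 agonist (4 uM 54-4) was added.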
The depositor's hits bear a star.

Results for Cc1ccc(NCc2ccc(O)c3ncccc23)cc1C ?
TRHR enhancer: -3; TRPML1 inh: 8; PTAP TSG101 blk: -6%; TRHR ag: 0; TRPML1 agonist: -1

What do the screens show for `COc1ccc(C(=O)Nc2ccccc2C(=O)O)cc1Cl`?
TRHR enhancer: -1; TRPML1 inh: 25; PTAP TSG101 blk: -1%; TRHR ag: 0; TRPML1 agonist: 3

Results for Clc1cccc(OCCCCCN2CCOCC2)c1 ?
TRHR enhancer: -10; TRPML1 inh: -2; PTAP TSG101 blk: -5%; TRHR ag: 1; TRPML1 agonist: 0

Results for COc1cccc(Nc2nc(C#N)nc(NC3CCCC3)n2)c1 ?
TRHR enhancer: -5; TRHR ag: -3

What do the screens show for `Cc1cc(C)c(C)c(S(=O)(=O)N2CCN(S(=O)(=O)c3ccc4c(c3)OCCO4)CC2)c1C`?
TRHR enhancer: 1; TRHR ag: 2

Results for CCN1CCN(C(=O)Nc2cc(Cl)ccc2OC)CC1 ?
TRHR enhancer: 0; TRPML1 inh: 0; PTAP TSG101 blk: -6%; TRHR ag: 0; TRPML1 agonist: 0

How did CC(=O)N1CCc2c(sc(NC(=O)CSc3ccccc3)c2-c2nc3ccccc3s2)C1 do in these assays?
TRHR enhancer: 10; TRPML1 inh: 36; TRHR ag: -1; TRPML1 agonist: 3

Results for Cc1cccc([S+](=O)([O-])NC2CCN(C#N)CC2)c1 ?
TRHR enhancer: -1; TRHR ag: 1

What do the screens show for `CC1CCN(S(=O)(=O)c2cccc(S(=O)(=O)N3CCOCC3)c2)CC1`?
TRHR enhancer: 5; TRPML1 inh: -13; PTAP TSG101 blk: 1%; TRHR ag: 0; TRPML1 agonist: 1

What do the screens show for `CCOc1cc(/C=C\c2[nH]c(=O)[nH]c(=O)c2[N+](=O)[O-])ccc1OC(C)CC` (configuration not stated)?
TRHR enhancer: -1; TRPML1 inh: -71*; PTAP TSG101 blk: -2%; TRHR ag: 0; TRPML1 agonist: -1

How did CC(C)(C)n1nnnc1C(c1cccs1)N(Cc1ccc(Cl)cc1)CC1CCCO1 (configuration not stated) do in these assays?
TRHR enhancer: -2; TRPML1 inh: -18; PTAP TSG101 blk: -2%; TRHR ag: 0; TRPML1 agonist: 66*

How did CC(=O)c1c(C)oc2c1cc(NS(=O)(=O)c1ccc(C(C)(C)C)cc1)c1ccccc12 do in these assays?
TRHR enhancer: 24; TRPML1 inh: -25; TRHR ag: 1; TRPML1 agonist: 28

What do the screens show for `CCSC1=NSC2=NC(=O)/C(=C\c3coc4ccccc4c3=O)C(=N)N12`?
TRHR enhancer: 52*; TRPML1 inh: -1; PTAP TSG101 blk: inconclusive; TRHR ag: 179*; TRPML1 agonist: 77*

What do the screens show for `CC(=O)Nc1nonc1NC(=O)CSC1=NCCS1`?
TRHR enhancer: 31*; TRPML1 inh: -6; PTAP TSG101 blk: -2%; TRHR ag: 0; TRPML1 agonist: 0

What do the screens show for `CCN(CC)CCN1C(=O)C(=O)/C(=C(/O)c2c(C)[nH]c(C(=O)OC)c2C)C1c1ccco1` (configuration not stated)?
TRHR enhancer: 30*; TRPML1 inh: 17; PTAP TSG101 blk: -3%; TRHR ag: 0; TRPML1 agonist: -1

What do the screens show for `O=C1c2cccc3c(N4CCCCC4)ccc(c23)C(=O)N1c1ccccn1`?
TRHR enhancer: 14; TRPML1 inh: -12; PTAP TSG101 blk: -5%; TRHR ag: 156*; TRPML1 agonist: 6

How did Cc1ccc(OCCCN2CCOCC2)c([N+](=O)[O-])c1 do in these assays?
TRHR enhancer: 31*; TRPML1 inh: 20; PTAP TSG101 blk: -1%; TRHR ag: 1; TRPML1 agonist: -1

How did COc1cc(-c2noc(C)c2C#CCCN2C(=O)c3ccccc3C2=O)cc(OC)c1OC do in these assays?
TRPML1 agonist: -1

Results for O=C(O)COc1ccccc1/C=N/NC(=O)Cc1ccccc1 ?
TRHR enhancer: 3; TRPML1 inh: 23; PTAP TSG101 blk: -1%; TRHR ag: 1; TRPML1 agonist: 0

What do the screens show for `Cc1cc2c(s1)c1cnn(Cc3ccc(-n4cncn4)cc3)c(=O)c1n2C`?
TRHR enhancer: 9; TRHR ag: -1

What do the screens show for `CC1CCC(N2CC(=O)N(C3CCCC3)C(c3ccc(Cl)cc3)C2=O)CC1` (configuration not stated)?
TRHR enhancer: 31*; TRPML1 inh: 0; TRHR ag: 0; TRPML1 agonist: 1

Screening data from PubChem BioAssay.
